Screens (PubChem BioAssay)
Compounds with a hit are over-represented: about 1.1% of the library has one in this group of screens.
USP7 inh – inhibitors of human USP7 deubiquitinase. Q93009. purified USP7, Ub-rhodamine cleavage fluorescence. inhibition, % at 20 µM. 0.3% of 47,000 active. AID 1645854
Target sequence (Q93009 whole entry, looked up): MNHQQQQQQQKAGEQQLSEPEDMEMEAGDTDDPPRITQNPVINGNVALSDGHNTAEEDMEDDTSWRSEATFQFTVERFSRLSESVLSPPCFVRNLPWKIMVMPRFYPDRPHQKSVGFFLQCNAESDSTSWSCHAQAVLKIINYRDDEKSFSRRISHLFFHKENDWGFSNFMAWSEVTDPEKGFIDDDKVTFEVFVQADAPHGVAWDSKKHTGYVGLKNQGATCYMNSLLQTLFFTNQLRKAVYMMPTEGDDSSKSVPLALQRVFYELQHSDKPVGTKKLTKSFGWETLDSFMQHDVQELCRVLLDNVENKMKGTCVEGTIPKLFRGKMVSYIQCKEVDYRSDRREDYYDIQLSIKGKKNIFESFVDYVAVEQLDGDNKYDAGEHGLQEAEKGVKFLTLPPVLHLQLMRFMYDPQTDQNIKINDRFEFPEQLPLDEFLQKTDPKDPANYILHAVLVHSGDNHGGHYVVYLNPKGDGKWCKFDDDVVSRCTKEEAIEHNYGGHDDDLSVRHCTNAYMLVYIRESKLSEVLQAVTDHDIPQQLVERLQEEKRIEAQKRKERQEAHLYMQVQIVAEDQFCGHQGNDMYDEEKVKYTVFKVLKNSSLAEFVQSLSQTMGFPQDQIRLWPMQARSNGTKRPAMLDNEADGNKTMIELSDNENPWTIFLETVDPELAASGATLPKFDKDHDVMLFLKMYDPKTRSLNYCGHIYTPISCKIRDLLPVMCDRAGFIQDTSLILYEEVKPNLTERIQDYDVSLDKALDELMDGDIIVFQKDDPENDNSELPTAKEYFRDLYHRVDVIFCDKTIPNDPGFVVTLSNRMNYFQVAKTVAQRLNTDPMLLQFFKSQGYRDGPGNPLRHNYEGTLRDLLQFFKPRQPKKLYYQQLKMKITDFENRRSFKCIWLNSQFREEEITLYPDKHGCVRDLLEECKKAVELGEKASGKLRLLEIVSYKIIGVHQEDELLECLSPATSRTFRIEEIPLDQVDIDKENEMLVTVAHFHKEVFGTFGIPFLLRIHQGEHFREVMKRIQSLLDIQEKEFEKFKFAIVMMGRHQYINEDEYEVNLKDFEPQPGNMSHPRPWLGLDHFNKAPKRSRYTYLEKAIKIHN
UCHL1 inh – inhibitors of human UCHL1 deubiquitinase; purified UCHL1, Ub-rhodamine cleavage fluorescence; AID 1645859; 0.2% of 47,000 active; P09936; inhibition, % at 20 µM
OTUD3 block – inhibitors of human OTUD3 deubiquitinase; purified OTUD3, Ub-rhodamine fluorescence, 2 h; Q5T2D3; 0.7% of 47,000 active; AID 1645858; inhibition, % at 25 µM
* = called active by the depositor. Cut-off read from the data, not from the text of the source: active = inhibition above about 30%; inactive = the rest.

SMILES	USP7 inh	UCHL1 inh	OTUD3 block
COc1ccc(OC)c(NC(=O)c2sc(-c3ccccc3)nc2C)c1	-12.4	8.1	47.9*
CCC(=O)Nc1ccc(-n2cnc(C(=O)N3CCc4ccccc4C3)c2)nc1	15.5	8.3	0.1
O=C(Nc1ccc(-c2nn3cnnc3s2)cc1)c1ccc(Br)cc1	3.4	-0.6	-0.8
CC1OC2CC(=O)OC2C2=C1C(=O)c1c(O)cccc1C2=O (configuration not stated)	-56.7	24.8	45.0*
Cc1c(Cl)cccc1NC(=O)c1[nH]nc2c1COc1ccccc1-2	1.3	-7.5	-51.4
O=C(Nc1ccc(-c2cn3ccsc3n2)cc1)c1ccc(Cl)c([N+](=O)[O-])c1	54.2*	11.1	24.4
CCC(C)NC(=O)Cn1c(=O)n(-c2ccccc2)c(=O)c2ccc(C(=O)NCc3ccco3)cc21 (configuration not stated)	-4.5	3.6	31.8*
O=C(c1ccc2c(c1)N(Cc1ccccc1F)C(=O)c1ccccc1S2(=O)=O)N1CCN(C(=O)c2ccco2)CC1	4.0	2.9	9.4
CC(C)OCCCN1C(=O)C2C(C(=O)Nc3ccc(Oc4ccccc4)cc3)C3C=CC2(O3)C1C(=O)NC1CCCCC1 (configuration not stated)	-14.8	2.7	32.7*
Cc1cccc(NC(=O)Nc2ccc(C)n(CC(=O)Nc3ccc(C)c(C)c3)c2=O)c1	9.8	-1.3	-10.4
COc1cccc(NC(=O)Cn2cc(C(=O)C3CC3)c3ccccc32)c1	5.7	5.0	9.3
CC(C)C[C@H](NC(=O)c1ccc2nc(-n3cccc3)sc2c1)C(=O)NCc1ccco1	-1.7	-3.1	-14.4
COc1cc(NC(=O)COC(=O)C2(c3ccccc3F)CCCC2)cc(OC)c1	7.2	8.4	22.5
CNC(=O)C1CN(C(=O)c2ccc(OC)cc2)CC12CCCC2 (configuration not stated)	0.8	0.0	54.7*
O=C(Nc1ccccc1Cl)c1cc2c(=O)n3ccccc3nc2n1Cc1ccccc1	-14.2	-1.0	-7.1
Cc1nnc(NC(=O)NCc2cccc(C(F)(F)F)c2)s1	0.1	-2.1	0.0
CC(=O)O[C@H]1C[C@H](OC(C)=O)[C@]2(C)C1[C@H](C)C[C@@H]1OC(=O)C(CN3CCOCC3)[C@H]1[C@@H]2O (some centres not stated)	4.2	2.3	14.4
Cc1c(O)ccc2c(=O)c(-c3cc4ccccc4o3)coc12	3.9	3.0	5.7
O=C(c1cnc2oc3ccccc3c2c1)c1ccccc1O	1.0	1.3	5.4
NC(=O)c1nc(-c2ccccn2)nc2c1[nH]c(=O)n2-c1ccc2c(c1)OCO2	5.7	2.7	45.0*
O=C(c1cccc(C(F)(F)F)c1)N1CCC(N2CCN(c3ccc(F)cc3)CC2)CC1	-11.7	-5.4	-16.8
Cc1nnc(-c2c(C)[nH]c(C)c2S(=O)(=O)N2CCN(c3ccccc3F)CC2)o1	-2.2	-2.7	-124.7
Cc1c(C(=O)N2CCc3ccccc3C2)sc2nc(-c3cccc([N+](=O)[O-])c3)cn12	-34.9	-0.7	-4.1
COc1ccccc1C1=NS(=O)(=O)N(C)C(C(=O)NCC23CC4CC(CC(C4)C2)C3)=C1	7.5	5.5	-1.2
N=C1/C(=C/c2cn(Cc3ccccc3F)c3ccccc23)C(=O)N=C2SC(C(F)(F)F)=NN12	40.9*	6.3	-123.2
SMILES	USP7 inh	UCHL1 inh	OTUD3 block
CCOC(=O)C1CCCN(Cc2cc(=O)oc3cc(C)c(C(C)C)cc23)C1 (configuration not stated)	6.2	2.2	0.2
C[C@@H]1OC(O[C@@H]2C[C@H](c3ccc4c(c3O)C(=O)C3=C(C4=O)[C@@]4(OC5CC[C@H](O)[C@H](C)O5)C(=O)C[C@](C)(O)C[C@@]4(O)C=C3)O[C@H](C)C2O)CC[C@@H]1O[C@H]1C[C@@H](O)[C@H](O)[C@@H](C)O1 (some centres not stated)	-120.3	-142.5	-85.3
CCCCCCCc1cc(OC(=O)c2c(CCCCCCC)cc(O)cc2O[C@@H]2O[C@H](CO)[C@H](O)[C@H](O)[C@H]2O)cc(O)c1C(=O)O	100.1*	68.8*	100.4*
NC(=O)c1nc(-c2cccnc2)nc2c1[nH]c(=O)n2-c1ccc2c(c1)OCO2	7.0	0.7	48.0*
Cc1ccc(C2=Nc3ccccc3N(CC(=O)Nc3cccc(C)c3C)C(=O)C2)cc1C	11.7	2.1	30.8*
CCC[C@H]1O[C@@H]2CC(=O)O[C@@H]2C2=C1C(=O)c1c(O)cccc1C2=O	-39.7	14.3	51.5*
Cc1ccc(NC(=O)Nc2ccc(C)n(CC(=O)Nc3cccc(C)c3)c2=O)cc1	30.5*	-0.9	-0.3
CC(=O)c1cccc(NC(=O)c2sc(-c3ccccc3)nc2C)c1	-7.0	7.2	7.7
CSc1ncccc1C(=O)Nc1ccnn1Cc1ccccc1	2.8	0.4	-4.7
O=C(Cn1c(Cc2ccccc2)nc2ccccc21)N1CCc2ccccc21	-0.1	0.0	-0.1
COc1ccc(C(=O)/C=C\c2cn(CCC(=O)O)nc2-c2ccc(OC)c(OC)c2)cc1	3.4	-2.4	16.3
CCOc1ccc(CN2C(=O)c3ccccc3C2C(=O)NCc2ccccc2OC)cc1 (configuration not stated)	6.5	3.3	14.4
Cc1cccc(NS(=O)(=O)c2cc(C(=O)NCc3cccnc3)ccc2Cl)c1C	0.0	1.2	-7.8
O=C(NCCn1c(=O)n(Cc2ccccc2)c2cccnc21)C1CCCO1 (configuration not stated)	-3.2	-4.0	-4.3
CNC(=O)c1cc2c(nc1NC(C)C)CCN(c1ncc(F)cn1)CC2	-15.2	2.0	6.5
COc1ccccc1CNC(=O)C1c2ccccc2C(=O)N1Cc1ccc(C)cc1 (configuration not stated)	-12.2	3.4	51.9*
Cc1cccc(-n2c(=O)[nH]c3c(C(N)=O)nc(-c4ccccn4)nc32)c1	-1.7	-3.5	7.5
CSc1ncccc1C(=O)OCc1ccccc1	-6.6	73.9*	1.6
CC1=CN2C(=N)/C(=C/c3cn(Cc4ccc(Cl)cc4)c4ccccc34)C(=O)N=C2S1	-136.8	-37.8	-188.5
CCc1noc(-c2ccn3c(CC(=O)Nc4ccccc4C)nnc3c2)n1	9.1	0.5	10.1
CCc1cccc(C)c1NC(=O)Cn1ncc2ccccc21	-4.4	1.2	6.6
CNC(=O)C1CN(C(=O)c2ccc(C#N)cc2)CC12CCCC2 (configuration not stated)	-8.4	-3.9	-7.3
COc1ccc(S(=O)(=O)N2CCOC(c3nccnc3N)C2)cc1 (configuration not stated)	0.8	-0.5	-0.2
O=C1CC(c2ccco2)Cc2[nH]c(=O)c(-c3nc(-c4ccc(Cl)cc4)cs3)cc21 (configuration not stated)	40.7*	13.1	37.9*
Cc1ccc(C)c(NC(=O)Cn2cc(C(=O)C3CC3)c3ccccc32)c1	35.4*	3.5	15.1
SMILES	USP7 inh	UCHL1 inh	OTUD3 block
COc1cc(OC)cc(N2C(=O)N(CC(=O)c3ccc(Br)cc3)c3ccccc3S2(=O)=O)c1	45.6*	14.0	-4.7
COc1ccc(-c2coc3cc(O[C@@H]4O[C@H](CO)[C@@H](O)[C@H](O)[C@H]4O)ccc3c2=O)cc1	5.7	8.5	3.4
COc1ccc(-c2cc3nc(C4CCN(C(=O)OC(C)(C)C)CC4)c(C(=O)Nc4ccc(C)c(Cl)c4)cn3n2)cc1	3.6	-5.4	2.1
O=C(Nc1ccc(Cl)cc1)C1CCC(=O)N1Cc1cccs1 (configuration not stated)	-11.0	-0.9	-6.3
COCCn1c(Cc2cccn2C)nnc1SCC(=O)Nc1ccc(C(C)=O)cc1	-1.6	0.0	-10.7
O=C(c1cc2ccccc2o1)N1CCc2sccc2C1c1ccccc1 (configuration not stated)	4.4	-2.8	4.9
CCn1c(COc2ccc(OC)cc2)nnc1SCc1ccccc1Cl	-24.9	3.9	20.3
O=[N+]([O-])c1cc(S(=O)(=O)Nc2ccccc2)ccc1NCc1ccc(F)cc1	-121.4	5.8	22.7
